# Test results taken from publication PMC7862700, “An all-to-all approach to the identification of sequence-specific readers for epigenetic DNA modifications on cytosine”.
# What was measured:
# Assay in all cases: DAPPL (digital affinity profiling via proximity ligation, sequencing); 10 mM Tris-HCl pH 7.5, 50 mM NaCl, 1 mM DTT, 4% glycerol, room temperature, 30 min; GST-TFs on glutathione beads, 16-mer random dsDNA library, 0.1% formaldehyde crosslink after washing; high values mean tight binding
# Details in all cases: protein: recombinant; tags: N-terminal GST; dsDNA, one strand shown
# ERF = target: T1, ERF (Homo sapiens, UniProt P50548 1-548)
# T1 sequence: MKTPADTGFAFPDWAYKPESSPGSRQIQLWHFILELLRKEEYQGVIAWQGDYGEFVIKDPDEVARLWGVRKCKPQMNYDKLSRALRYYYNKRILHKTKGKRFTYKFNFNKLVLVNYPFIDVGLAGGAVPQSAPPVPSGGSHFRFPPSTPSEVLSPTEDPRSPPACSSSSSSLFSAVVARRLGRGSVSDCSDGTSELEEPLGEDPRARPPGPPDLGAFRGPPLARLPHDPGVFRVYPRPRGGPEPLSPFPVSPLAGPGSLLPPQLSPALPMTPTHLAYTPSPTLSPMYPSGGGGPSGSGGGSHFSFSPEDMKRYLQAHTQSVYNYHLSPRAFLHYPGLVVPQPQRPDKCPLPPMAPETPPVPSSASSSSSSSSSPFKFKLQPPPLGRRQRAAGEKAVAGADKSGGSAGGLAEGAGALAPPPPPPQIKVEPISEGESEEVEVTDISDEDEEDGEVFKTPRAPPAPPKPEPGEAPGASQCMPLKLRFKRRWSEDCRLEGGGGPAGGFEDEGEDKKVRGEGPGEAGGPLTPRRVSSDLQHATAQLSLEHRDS
# Procedure, shortened: (§1)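 Binding signal is each hexamer's read frequency for a factor divided by its frequency in the tag-only sample. The factors were GST-fused human transcription factors from yeast, captured on glutathione beads, DNA-barcoded and pooled with that sample. Pools were incubated with 200 nmole of a random double-stranded 16-mer DNA library in Tris/NaCl/DTT/glycerol buffer at room temperature for 30 min, then washed, crosslinked with 0.1% formaldehyde, proximity-ligated with BsaI/T4 ligase (1 h, 37 °C), PCR-amplified and sequenced on an Illumina NextSeq500.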
# ETV3L = target: T2, ETV3L (Homo sapiens, UniProt Q6ZN32 1-361)
# T2 sequence: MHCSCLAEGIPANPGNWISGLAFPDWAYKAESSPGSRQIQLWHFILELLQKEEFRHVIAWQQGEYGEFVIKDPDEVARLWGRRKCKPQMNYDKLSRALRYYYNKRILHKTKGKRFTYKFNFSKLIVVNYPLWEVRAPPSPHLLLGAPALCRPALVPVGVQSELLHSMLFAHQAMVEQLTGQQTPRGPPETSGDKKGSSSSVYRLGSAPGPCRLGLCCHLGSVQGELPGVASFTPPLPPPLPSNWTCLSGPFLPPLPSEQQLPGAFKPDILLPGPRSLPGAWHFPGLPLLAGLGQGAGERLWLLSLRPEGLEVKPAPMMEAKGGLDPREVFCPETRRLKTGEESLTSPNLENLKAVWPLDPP
# Procedure, shortened: as §1
# ETS2 = target: T3, ETS2 (Homo sapiens, UniProt P15036 1-469)
# T3 sequence: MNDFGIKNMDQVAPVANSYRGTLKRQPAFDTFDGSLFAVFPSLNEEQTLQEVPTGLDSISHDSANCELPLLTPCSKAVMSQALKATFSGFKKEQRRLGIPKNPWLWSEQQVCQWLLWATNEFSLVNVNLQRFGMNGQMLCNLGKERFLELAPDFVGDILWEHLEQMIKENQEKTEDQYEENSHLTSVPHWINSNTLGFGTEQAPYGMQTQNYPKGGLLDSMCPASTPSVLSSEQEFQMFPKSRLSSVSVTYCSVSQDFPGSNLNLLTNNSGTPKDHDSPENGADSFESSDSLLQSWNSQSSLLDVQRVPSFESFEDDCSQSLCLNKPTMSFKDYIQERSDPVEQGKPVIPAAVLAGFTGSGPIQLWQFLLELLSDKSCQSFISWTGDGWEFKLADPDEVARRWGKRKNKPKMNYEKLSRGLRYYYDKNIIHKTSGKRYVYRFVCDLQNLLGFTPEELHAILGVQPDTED
# Procedure, shortened: as §1
# SPDEF = target: T4, SPDEF (Homo sapiens, UniProt O95238 1-335)
# T4 sequence: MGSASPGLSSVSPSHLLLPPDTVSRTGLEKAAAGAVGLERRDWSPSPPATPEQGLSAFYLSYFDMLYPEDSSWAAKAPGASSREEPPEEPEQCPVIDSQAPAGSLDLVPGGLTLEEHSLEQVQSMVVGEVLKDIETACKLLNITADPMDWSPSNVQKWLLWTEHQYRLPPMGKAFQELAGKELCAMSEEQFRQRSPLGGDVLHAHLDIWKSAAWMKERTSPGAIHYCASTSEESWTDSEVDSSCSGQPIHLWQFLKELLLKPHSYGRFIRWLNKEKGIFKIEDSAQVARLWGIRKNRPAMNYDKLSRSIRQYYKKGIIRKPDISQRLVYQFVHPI
# Procedure, shortened: as §1
# ETV7 = target: T5, ETV7 (Homo sapiens, UniProt Q9Y603 1-341)
# T5 sequence: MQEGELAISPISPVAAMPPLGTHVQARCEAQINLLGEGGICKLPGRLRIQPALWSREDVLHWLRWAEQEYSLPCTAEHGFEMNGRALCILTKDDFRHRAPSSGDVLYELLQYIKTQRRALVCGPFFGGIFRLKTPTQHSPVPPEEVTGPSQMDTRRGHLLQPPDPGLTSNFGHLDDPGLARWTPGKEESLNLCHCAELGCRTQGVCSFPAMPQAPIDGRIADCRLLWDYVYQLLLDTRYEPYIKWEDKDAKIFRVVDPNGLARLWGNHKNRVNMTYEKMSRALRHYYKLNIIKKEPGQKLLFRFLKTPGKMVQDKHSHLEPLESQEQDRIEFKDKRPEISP
# Procedure, shortened: as §1
# ELF5 = target: T6, ELF5 (Homo sapiens, UniProt Q9UKW6-2 1-255)
# T6 sequence: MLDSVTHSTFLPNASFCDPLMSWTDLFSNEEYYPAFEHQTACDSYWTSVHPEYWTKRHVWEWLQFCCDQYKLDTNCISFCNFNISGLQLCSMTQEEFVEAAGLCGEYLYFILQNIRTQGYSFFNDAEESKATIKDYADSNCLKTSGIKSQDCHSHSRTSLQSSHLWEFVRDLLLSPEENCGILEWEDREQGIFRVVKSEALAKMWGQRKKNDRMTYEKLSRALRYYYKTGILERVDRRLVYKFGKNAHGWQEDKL
# Procedure, shortened: as §1
# ETV3 = target: T7, ETV3 (Homo sapiens, UniProt P41162-2 1-143)
# T7 sequence: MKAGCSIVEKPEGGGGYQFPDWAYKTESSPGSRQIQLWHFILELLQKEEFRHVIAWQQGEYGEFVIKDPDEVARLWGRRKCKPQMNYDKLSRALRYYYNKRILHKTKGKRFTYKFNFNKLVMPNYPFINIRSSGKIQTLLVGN
# Procedure, shortened: as §1
# ETV6 = ETV6 (Homo sapiens, UniProt P41212 1-452)
# ETV6, sequence (P41212 whole entry): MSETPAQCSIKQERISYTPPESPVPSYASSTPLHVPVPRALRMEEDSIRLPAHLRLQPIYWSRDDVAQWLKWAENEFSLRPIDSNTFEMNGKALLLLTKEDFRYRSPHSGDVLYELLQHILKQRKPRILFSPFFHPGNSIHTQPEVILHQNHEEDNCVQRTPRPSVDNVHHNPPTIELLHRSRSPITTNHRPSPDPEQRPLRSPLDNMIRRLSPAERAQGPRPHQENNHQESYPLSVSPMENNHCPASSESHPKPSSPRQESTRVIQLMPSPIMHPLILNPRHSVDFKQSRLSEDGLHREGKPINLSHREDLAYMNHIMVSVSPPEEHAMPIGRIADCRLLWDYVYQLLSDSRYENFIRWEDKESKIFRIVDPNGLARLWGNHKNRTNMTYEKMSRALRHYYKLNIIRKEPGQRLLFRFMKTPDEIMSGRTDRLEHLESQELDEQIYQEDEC
# Procedure, shortened: as §1
Sequence,binding signal (ERF),binding signal (ETV3L),binding signal (ETS2),binding signal (SPDEF),binding signal (ETV7),binding signal (ELF5),binding signal (ETV3),binding signal (ETV6)
CCGCGC,"1.23 fold enrichment (6-mer frequency, TF over GST control)","1.08 fold enrichment (6-mer frequency, TF over GST control)","1.21 fold enrichment (6-mer frequency, TF over GST control)","1.17 fold enrichment (6-mer frequency, TF over GST control)","1.06 fold enrichment (6-mer frequency, TF over GST control)","1.18 fold enrichment (6-mer frequency, TF over GST control)","1.19 fold enrichment (6-mer frequency, TF over GST control)","1.15 fold enrichment (6-mer frequency, TF over GST control)"
TCCGGG,"1.38 fold enrichment (6-mer frequency, TF over GST control)","1.4 fold enrichment (6-mer frequency, TF over GST control)","1.67 fold enrichment (6-mer frequency, TF over GST control)","2.46 fold enrichment (6-mer frequency, TF over GST control)","1.44 fold enrichment (6-mer frequency, TF over GST control)","2.39 fold enrichment (6-mer frequency, TF over GST control)","1.71 fold enrichment (6-mer frequency, TF over GST control)","1.77 fold enrichment (6-mer frequency, TF over GST control)"
ATGTGC,"1.15 fold enrichment (6-mer frequency, TF over GST control)","1.11 fold enrichment (6-mer frequency, TF over GST control)","1.1 fold enrichment (6-mer frequency, TF over GST control)","1.23 fold enrichment (6-mer frequency, TF over GST control)","1.03 fold enrichment (6-mer frequency, TF over GST control)","1.09 fold enrichment (6-mer frequency, TF over GST control)","1.15 fold enrichment (6-mer frequency, TF over GST control)","1.1 fold enrichment (6-mer frequency, TF over GST control)"
TGCAAT,"1.14 fold enrichment (6-mer frequency, TF over GST control)","1.12 fold enrichment (6-mer frequency, TF over GST control)","1.15 fold enrichment (6-mer frequency, TF over GST control)","1.15 fold enrichment (6-mer frequency, TF over GST control)","1.2 fold enrichment (6-mer frequency, TF over GST control)","1.1 fold enrichment (6-mer frequency, TF over GST control)","1.15 fold enrichment (6-mer frequency, TF over GST control)","1.17 fold enrichment (6-mer frequency, TF over GST control)"
GAAGAA,"1.02 fold enrichment (6-mer frequency, TF over GST control)","1.18 fold enrichment (6-mer frequency, TF over GST control)","1.16 fold enrichment (6-mer frequency, TF over GST control)","1.09 fold enrichment (6-mer frequency, TF over GST control)","1.16 fold enrichment (6-mer frequency, TF over GST control)","1.27 fold enrichment (6-mer frequency, TF over GST control)","1.12 fold enrichment (6-mer frequency, TF over GST control)","1.18 fold enrichment (6-mer frequency, TF over GST control)"
GCGCTC,"1.2 fold enrichment (6-mer frequency, TF over GST control)","1.19 fold enrichment (6-mer frequency, TF over GST control)","1.2 fold enrichment (6-mer frequency, TF over GST control)","1.07 fold enrichment (6-mer frequency, TF over GST control)","1.04 fold enrichment (6-mer frequency, TF over GST control)","1.05 fold enrichment (6-mer frequency, TF over GST control)","1.08 fold enrichment (6-mer frequency, TF over GST control)","1.02 fold enrichment (6-mer frequency, TF over GST control)"
AATCCG,"1.5 fold enrichment (6-mer frequency, TF over GST control)","1.6 fold enrichment (6-mer frequency, TF over GST control)","1.7 fold enrichment (6-mer frequency, TF over GST control)","2.04 fold enrichment (6-mer frequency, TF over GST control)","1.51 fold enrichment (6-mer frequency, TF over GST control)","1.74 fold enrichment (6-mer frequency, TF over GST control)","1.66 fold enrichment (6-mer frequency, TF over GST control)","1.49 fold enrichment (6-mer frequency, TF over GST control)"
CCGTCC,"1.51 fold enrichment (6-mer frequency, TF over GST control)","1.38 fold enrichment (6-mer frequency, TF over GST control)","1.38 fold enrichment (6-mer frequency, TF over GST control)","1.55 fold enrichment (6-mer frequency, TF over GST control)","1.27 fold enrichment (6-mer frequency, TF over GST control)","1.36 fold enrichment (6-mer frequency, TF over GST control)","1.51 fold enrichment (6-mer frequency, TF over GST control)","1.29 fold enrichment (6-mer frequency, TF over GST control)"
GCTACA,"1.2 fold enrichment (6-mer frequency, TF over GST control)","1.29 fold enrichment (6-mer frequency, TF over GST control)","1.17 fold enrichment (6-mer frequency, TF over GST control)","1.25 fold enrichment (6-mer frequency, TF over GST control)","1.18 fold enrichment (6-mer frequency, TF over GST control)","1.19 fold enrichment (6-mer frequency, TF over GST control)","1.17 fold enrichment (6-mer frequency, TF over GST control)","1.17 fold enrichment (6-mer frequency, TF over GST control)"
TTTTTA,"1.26 fold enrichment (6-mer frequency, TF over GST control)","1.29 fold enrichment (6-mer frequency, TF over GST control)","1.34 fold enrichment (6-mer frequency, TF over GST control)","1.29 fold enrichment (6-mer frequency, TF over GST control)","1.35 fold enrichment (6-mer frequency, TF over GST control)","1.27 fold enrichment (6-mer frequency, TF over GST control)","1.4 fold enrichment (6-mer frequency, TF over GST control)","1.33 fold enrichment (6-mer frequency, TF over GST control)"
GCGACC,"1.13 fold enrichment (6-mer frequency, TF over GST control)","1.14 fold enrichment (6-mer frequency, TF over GST control)","1.19 fold enrichment (6-mer frequency, TF over GST control)","1.14 fold enrichment (6-mer frequency, TF over GST control)","1.06 fold enrichment (6-mer frequency, TF over GST control)","1.1 fold enrichment (6-mer frequency, TF over GST control)","1.1 fold enrichment (6-mer frequency, TF over GST control)","1.08 fold enrichment (6-mer frequency, TF over GST control)"
TAAGCT,"1.39 fold enrichment (6-mer frequency, TF over GST control)","1.25 fold enrichment (6-mer frequency, TF over GST control)","1.13 fold enrichment (6-mer frequency, TF over GST control)","1.11 fold enrichment (6-mer frequency, TF over GST control)","1.3 fold enrichment (6-mer frequency, TF over GST control)","1.04 fold enrichment (6-mer frequency, TF over GST control)","1.2 fold enrichment (6-mer frequency, TF over GST control)","1.15 fold enrichment (6-mer frequency, TF over GST control)"
TGCGGA,"1.14 fold enrichment (6-mer frequency, TF over GST control)","1.3 fold enrichment (6-mer frequency, TF over GST control)","1.35 fold enrichment (6-mer frequency, TF over GST control)","1.38 fold enrichment (6-mer frequency, TF over GST control)","1.22 fold enrichment (6-mer frequency, TF over GST control)","1.46 fold enrichment (6-mer frequency, TF over GST control)","1.54 fold enrichment (6-mer frequency, TF over GST control)","1.34 fold enrichment (6-mer frequency, TF over GST control)"
GCCTAT,"1.23 fold enrichment (6-mer frequency, TF over GST control)","1.28 fold enrichment (6-mer frequency, TF over GST control)","1.09 fold enrichment (6-mer frequency, TF over GST control)","1.27 fold enrichment (6-mer frequency, TF over GST control)","1.24 fold enrichment (6-mer frequency, TF over GST control)","1.15 fold enrichment (6-mer frequency, TF over GST control)","1.21 fold enrichment (6-mer frequency, TF over GST control)","1.19 fold enrichment (6-mer frequency, TF over GST control)"
CTGGTC,"1.19 fold enrichment (6-mer frequency, TF over GST control)","1.27 fold enrichment (6-mer frequency, TF over GST control)","1.21 fold enrichment (6-mer frequency, TF over GST control)","1.24 fold enrichment (6-mer frequency, TF over GST control)","1.15 fold enrichment (6-mer frequency, TF over GST control)","1.17 fold enrichment (6-mer frequency, TF over GST control)","1.24 fold enrichment (6-mer frequency, TF over GST control)","1.08 fold enrichment (6-mer frequency, TF over GST control)"
